{
  "source": "PubChem BioAssay (NCI)",
  "note": "The panel holds about 79,000 compounds, 15% with a hit somewhere; the sample as a whole holds those more often. Activity calls are given as the source filed them. Cut-off read from the data, not from the text of the source: active = growth inhibition above about 70%; inactive = the rest.",
  "data": [
    {"test": "NCI Yeast Anticancer Drug Screen. Data for the rad50EPP+ strain (AID 151);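 note: 0% = growth of vehicle-treated control cultures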", "conditions": "S. cerevisiae rad50 mutant strain, at 11.0 µM, stronger effect = higher value", "procedure,_shortened": "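Growth inhibition read against vehicle controls in rad50EPP+ yeast, a strain altered in DNA damage repair, after compound exposure.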", "values": [
      {"smiles": "COc1ccc2nc3cccc([N+](=O)[O-])c3c(NCCNCCN(C)C)c2c1", "growth inhibition": "0% (inactive)"},
      {"smiles": "Cc1cccc(/C=N/NC(=S)NC2CCCCC2)n1", "growth inhibition": "-13% (inactive)"},
      {"smiles": "COC(=O)C(=O)c1c(-c2ccc(Cl)c(Cl)c2)[nH]c2[nH]n(-c3ccccc3)c(=O)c2c1=O", "growth inhibition": "24% (inactive)"},
      {"smiles": "c1ccc([P+](CCN2Cc3ccccc3C2)(c2ccccc2)c2ccccc2)cc1", "growth inhibition": "-10% (inactive)"},
      {"smiles": "Cc1cc(C)c2[s+]snc2c1", "growth inhibition": "5% (inactive)"},
      {"smiles": "CC(C)(Br)C(=O)/C=C/c1ccccc1", "growth inhibition": "76% (active)"},
      {"smiles": "Cc1ccc(S(=O)(=O)NC(=O)C2C(=O)CC3(CCCCC3)CC2=O)cc1", "growth inhibition": "-18% (inactive)"},
      {"smiles": "NC(=S)N1N=C2c3ccccc3CC[C@H]2[C@@H]1c1ccc(Cl)cc1", "growth inhibition": "-14% (inactive)"},
      {"smiles": "O=[N+]([O-])/C=C/c1cc2ccc3ccccc3c2[nH]1", "growth inhibition": "94% (active)"},
      {"smiles": "O=C1C(=C2CCCC2)CCC1CN1CCCCC1", "note": "(stereo unspecified)", "growth inhibition": "48% (inactive)"},
      {"smiles": "OC(CC(O)(C(F)(F)F)C(F)(F)F)c1ccc(C(O)CC(O)(C(F)(F)F)C(F)(F)F)cc1", "note": "(stereo unspecified)", "growth inhibition": "9% (inactive)"},
      {"smiles": "COc1cc2c(cc1OC)[C@@H](Nc1ccc(C#N)cc1)C1COC(=O)[C@@H]1C2c1cc(OC)c(O)c(OC)c1", "note": "(stereo partly specified)", "growth inhibition": "-1% (inactive)"},
      {"smiles": "O=c1cccccc1[O-].O=c1cccccc1[O-].O=c1cccccc1[O-].[Eu+3]", "growth inhibition": "16% (inactive)"},
      {"smiles": "O=C1c2ccccc2C(=O)c2sc(Nc3ccccc3Cl)nc21", "growth inhibition": "94% (active)"},
      {"smiles": "NC(CCCCCCCCCCCCC(N)C(=O)c1ccccc1)C(=O)c1ccccc1", "note": "(stereo unspecified)", "growth inhibition": "-2% (inactive)"},
      {"smiles": "CC1=C(C)C(=O)C2=C(OCCO2)C1=O", "growth inhibition": "5% (inactive)"}
    ]}
  ]
}
